# According to PubChem BioAssay (NCI):
# The panel holds about 83,000 compounds, 20% with a hit somewhere; the sample as a whole holds those more often.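 Testing used 96-well plates and a 48-hour single-concentration exposure. Example: -40 means 40% of the starting cells died.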 A number with no mark means an inactive call. Calls of active or inactive are those of the source. How the source made its calls: active means growth percent below 10; inactive means the rest.
# Columns and labels:
# Test in all cases: NCI-60 one-dose screen, 48 h (100 = growth as untreated, 0 = no growth, -100 = all killed)
# Settings in all cases: 10 µM unless noted
# DU-145 prostate = system: DU-145 prostate
# K-562 leukemia = system: K-562 leukemia
# MALME-3M melanoma = system: MALME-3M melanoma
# MDA-MB-231 breast = system: MDA-MB-231 breast
# RXF 393 renal = system: RXF 393 renal
# SF-268 CNS = system: SF-268 CNS
# SF-295 CNS = system: SF-295 CNS
# SF-539 CNS = system: SF-539 CNS
# UACC-257 melanoma = system: UACC-257 melanoma
# M14 melanoma = system: M14 melanoma
# HCT-15 colon = system: HCT-15 colon
# HT29 colon = system: HT29 colon
# SNB-75 CNS = system: SNB-75 CNS
# SNB-19 CNS = system: SNB-19 CNS
# U251 CNS = system: U251 CNS
# PC-3 prostate = system: PC-3 prostate
# SK-MEL-5 melanoma = system: SK-MEL-5 melanoma
# UACC-62 melanoma = system: UACC-62 melanoma
# LOX IMVI melanoma = system: LOX IMVI melanoma
# SK-MEL-28 melanoma = system: SK-MEL-28 melanoma
SMILES,growth (DU-145 prostate),growth (K-562 leukemia),growth (MALME-3M melanoma),growth (MDA-MB-231 breast),growth (RXF 393 renal),growth (SF-268 CNS),growth (SF-295 CNS),growth (SF-539 CNS),growth (UACC-257 melanoma),growth (M14 melanoma),growth (HCT-15 colon),growth (HT29 colon),growth (SNB-75 CNS),growth (SNB-19 CNS),growth (U251 CNS),growth (PC-3 prostate),growth (SK-MEL-5 melanoma),growth (UACC-62 melanoma),growth (LOX IMVI melanoma),growth (SK-MEL-28 melanoma)
Cc1cc(=O)oc2c1ccc1oc(C(=O)c3ccccc3)c(C)c12,98.5%,49.2%,113%,76.3%,99.8%,122%,55.8%,92.5%,100%,77.2%,64%,51.8%,103%,103%,83.9%,86.4%,84.3%,80.8%,80.5%,105%
O=C1c2ccccc2-c2cn(Cc3ccccc3)c3cccc(c23)C1c1cccnc1 (centres undefined),60.7%,26.8%,38.9%,52.4%,57.9%,58%,25.9%,54.7%,55%,48.4%,31.2%,4.25% (active),23.2%,54%,25%,55.4%,21.7%,47.3%,57.4%,53.9%
c1ccc2cc(Cn3c(-c4ccc5ccccc5c4)[n+](Cc4ccc5ccccc5c4)c4ccccc43)ccc2c1,-19.2% (active),-45.1% (active),-58% (active),-72.9% (active),-65% (active),-83.5% (active),-79.1% (active),-75.2% (active),-38.5% (active),-72.8% (active),-74.6% (active),-71.7% (active),-69.5% (active),-76.4% (active),-78.6% (active),-57.8% (active),-97.2% (active),-87.8% (active),-98.8% (active),-55.3% (active)
CC(=O)OC[C@]1(C)C=C2C(=O)[C@](C)(O)C3(CC3)C(C)=C2[C@H]1OC(C)=O,16.7%,93.1%,111%,93.2%,3.69% (active),69.4%,83%,95.2%,106%,88.2%,72.9%,69.9%,56.5%,83%,79.5%,88.1%,87.8%,103%,78.3%,109%
Cn1c(=O)c2c(-c3ccccc3F)n(-c3ccc4c(c3)OCO4)cc2n(C)c1=O,110%,78.7%,141%,77.1%,83.3%,97.4%,87.9%,92.7%,117%,117%,87.8%,112%,80.9%,99.6%,92.1%,74.7%,67.3%,86.2%,95.9%,100%
COc1ccc(/C=N\N2CCOCC2)cc1OC1CCCC1,102%,108%,127%,110%,113%,94.8%,98.1%,94.9%,102%,92.7%,104%,106%,86.8%,95.8%,101%,101%,99.3%,92.7%,101%,116%
COc1cc(/C=C/C(=O)C(=Cc2ccc(F)c(F)c2)C(=O)/C=C/c2ccc(O)c(OC)c2)ccc1O,17.3%,13.7%,51%,13.1%,-32.5% (active),20%,53.7%,26.9%,47.3%,2.1% (active),26%,-31.4% (active),38.3%,63.1%,18.8%,30.7%,40.9%,32.3%,-82.5% (active),36%
O=C(N/N=C/c1ccc(F)cc1)c1[nH]c2ccc(I)cc2c1-c1ccccc1,15.7%,75.4%,71.5%,16.5%,39.6%,34.6%,22.1%,-18.1% (active),93.3%,28.4%,18.7%,12.5%,51.7%,12%,20.4%,–,-30% (active),35.2%,25.8%,67.9%
C=C(C)CCCC(C)CC#N (centres undefined),105%,105%,88%,115%,105%,94.6%,94.3%,95.6%,104%,96.5%,101%,93.9%,91.3%,110%,–,95.7%,99.7%,111%,99.2%,106%
Cc1ccc(S(=O)(=O)c2ccc3[nH]c(=O)[nH]c(=O)c3c2)cc1,107%,87.2%,119%,101%,114%,104%,116%,101%,91.5%,101%,103%,107%,92.4%,94.3%,95.1%,–,103%,92.9%,101%,114%
Cc1nc2cc(Nc3nc(Cl)nc(Nc4ccc(F)cc4)n3)ccc2n1Cc1ccccc1,64%,85.2%,107%,82.1%,77.1%,91.1%,96.4%,70.2%,89.7%,109%,72.1%,94.5%,90%,92.4%,–,78.8%,92.4%,82.4%,43.3%,106%
COc1cc(C2=NN(c3ccc(S(N)(=O)=O)cc3)C(c3ccc(Cl)cc3)C2)cc(OC)c1OC (centres undefined),65.9%,18.7%,85.7%,43.7%,34.8%,48.2%,25%,69.1%,57.5%,45.7%,43.1%,32.1%,41.5%,56.5%,23.9%,–,27.5%,–,42.5%,44.3%
CN1CCc2c(Sc3ccc(C(=O)NO)cc3)c3ccccc3n2C1,36.8%,28.2%,42.4%,8.01% (active),52.5%,35.9%,40.6%,17.1%,14.1%,38.1%,75.6%,48.9%,25.8%,53.4%,23.8%,–,–,38.9%,11.6%,14.7%
C[C@H]1C(=O)C23CCC1C[C@@]21O[C@@H]2C(C)(C)C=CC(=O)C23COC1=O,104%,104%,110%,118%,108%,104%,110%,111%,98.7%,102%,109%,110%,83.6%,100%,105%,–,103%,–,93.7%,111%
O=C1c2ccccc2C(=O)c2c(Nc3ccc(CCO)cc3)ccc(O)c21,60.7%,17.2%,77.2%,56.4%,74.6%,60.4%,50.2%,84.8%,101%,80.3%,61.7%,57.4%,64.3%,84.8%,74.2%,–,86.7%,74.9%,51.6%,44.8%
